Results from PubChem BioAssay AID1159580 (chemical genetic matrix, 2015).
Values joined by “and” are separate entries in the source; they are usually repeats but may differ in a detail not shown here. Equal values may be shown once. Screen size: about 5,500 compounds; about 2,000 (36%) were called active. About 18% were inconclusive and are not listed. Rule as the data show it: active = normalized growth mostly below about 0.91 (no sharp cut-off); inconclusive = no clear call, values can overlap the other calls; inactive = mostly above about 0.92. This is one part of the list.

Test: chemical genetic growth profiling, strain panel (AID 1159580);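 also: tested at 20 µM; growth read once vehicle control cultures reached saturation at 30 °C; 1 = growth at the plate median or of vehicle wells; lower values mean less growth of the strain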
Settings: S. cerevisiae deletion strains, growth OD

Measured: normalized growth

CC1(C)O[C@H]2[C@H](O)C[C@](O)(C(N)=O)C[C@H]2O1
inactive: locus YAL013W, strain DEP1, hits give low values 1.01 | locus YAL021C, strain ccr4, hits give low values 0.996 | locus YAL026C, strain drs2, hits give low values 1.04 | locus YAL030W, strain snc1, hits give low values 1.01 | locus YBL061C, strain skt5, hits give low values 1.01 | locus YBR009C, strain hhf1, hits give low values 1.02 | locus YBR021W, strain FUR4, hits give low values 1.02 | locus YBR023C, strain chs3, hits give low values 1.02 | locus YBR171W, strain sec66, hits give low values 1.03 | locus YBR229C, strain ROT2, hits give low values 1.03 | locus YBR231C, strain swc5, hits give low values 1.01 | locus YBR279W, strain paf1, hits give low values 1.01 | locus YCL011C, strain gbp2, hits give low values 1.01 | locus YCL016C, strain dcc1, hits give low values 1.01 | locus YCL029C, strain bik1, hits give low values 1.04 | locus YCL061C, strain MRC1, hits give low values 1.01 | locus YCL069W, strain vba3, hits give low values 1.02 | locus YCR088W, strain abp1, hits give low values 1.01 | locus YDL005C, strain med2, hits give low values 1.01 | locus YDL035C, strain GPR1, hits give low values 1.05 | locus YDL040C, strain nat1, hits give low values 1.01 | locus YDL074C, strain BRE1, hits give low values 1.12 | locus YDL101C, strain DUN1, hits give low values 1.03 | locus YDL185W, strain tfp1, hits give low values 1.02 | locus YDL192W, strain arf1, hits give low values 1.05 | locus YDR001C, strain nth1, hits give low values 1.01 | locus YDR069C, strain doa4, hits give low values 1.01 | locus YDR101C, strain arx1, hits give low values 1.01 | locus YDR137W, strain rgp1, hits give low values 1.04 | locus YDR159W, strain sac3, hits give low values 1.06 | locus YDR162C, strain NBP2, hits give low values 1.04 | locus YDR195W, strain ref2 1.01 | locus YDR297W, strain sur2, hits give low values 1.01 | locus YDR318W, strain mcm21, hits give low values 1.04 | locus YDR334W, strain swr1, hits give low values 1.03 | locus YDR335W, strain msn5, hits give low values 1.02 | locus YDR388W, hits give low values 1.01 | locus YDR392W, strain spt3, hits give low values 0.959 | locus YDR502C, strain sam2, hits give low values 1.03 | locus YEL003W, strain gim4, hits give low values 1.02 | locus YEL037C, strain rad23, hits give low values 1.02 | locus YEL061C, strain CIN8 (second series), hits give low values 1.02 | locus YER015W, strain faa2, hits give low values 1.02 | locus YER016W, strain bim1, hits give low values 1.01 | locus YER110C, hits give low values 1.03 | locus YER111C, strain swi4, hits give low values 0.996 | locus YER155C, strain BEM2 (second series), hits give low values 1.03 | locus YER155C, strain BEM2, hits give low values 0.997 | locus YER167W, strain BCK2, hits give low values 1.02 | locus YFR010W, strain ubp6, hits give low values 1.04 | locus YGL078C, strain dbp3, hits give low values 1.04 | locus YGL086W, strain mad1, hits give low values 1.01 | locus YGL167C, strain pmr1, hits give low values 1.02 | locus YGL173C, strain kem1, hits give low values 1.03 | locus YGL227W, strain vid30, hits give low values 1.01 | locus YGL240W, strain doc1, hits give low values 1.01 | locus YGL248W, strain PDE1, hits give low values 1.05 | locus YGL253W, strain hxk2, hits give low values 1.03 | locus YGR078C, strain PAC10, hits give low values 1.04 | locus YGR135W, strain pre9, hits give low values 1.05 | locus YGR252W, strain gcn5, hits give low values 1.09 | locus YHR013C, strain ard1, hits give low values 1.02 | locus YHR027C, strain rpn1, hits give low values 1.03 | locus YHR030C, strain SLT2, hits give low values 1.01 | locus YHR079C, strain IRE1 (second series), hits give low values 1.03 | locus YHR079C, strain IRE1, hits give low values 0.99 | locus YHR094C, strain hxt1, hits give low values 1.02 | locus YHR129C, strain ARP1, hits give low values 1.04 | locus YHR142W, strain chs7, hits give low values 1.03 | locus YHR200W, strain rpn10, hits give low values 1.05 | locus YIL066C, strain RNR3, hits give low values 1.03 | locus YIL073C, strain SPO22, hits give low values 1.16 | locus YIL125W, strain kgd1, hits give low values 1.01 | locus YIR030C, strain dcg1, hits give low values 1.03 | locus YJL092W, strain hpr5, hits give low values 1.01 | locus YJL095W, strain BCK1 (second series), hits give low values 1.02 | locus YJL095W, strain BCK1, hits give low values 1.1 and 1.02 | locus YJL115W, strain asf1, hits give low values 1.01 | locus YJL129C, strain trk1, hits give low values 1.01 | locus YJL134W, strain LCB3, hits give low values 1.01 | locus YJL154C, strain vps35, hits give low values 1.02 | locus YJL164C, strain tpk1, hits give low values 1.02 | locus YJL166W, strain qcr8, hits give low values 1.02 | locus YJL168C, strain set2, hits give low values 1.02 | locus YJL187C, strain SWE1 (second series), hits give low values 1.05 | locus YJL187C, strain SWE1, hits give low values 1.01 | locus YJR043C, strain POL32, hits give low values 1.05 | locus YJR066W, strain TOR1, hits give low values 0.951
